Measurements: PubChem BioAssay (NCATS)
Records with an inconclusive call do not appear. A number with no mark means an inactive call. The source made the active and inactive calls. The call rests on the fitted dose curve; in most records, active means well fitted inhibition curve with a large enough effect; inconclusive means small, poorly fitted or top-dose-only effect; inactive means no such curve, though single readings can be large or run the other way.

Target: Muscarinic acetylcholine receptor M1 (Rattus norvegicus) (UniProt P08482)
Assay: qHTS Assay for Antagonists of Acetylcholine Muscarinic M1 Receptor: Measurement of IP-One Response (AID 944); further: nearly all actives have a fitted effect of over 75% in size
Details: CHO-M1 cells, IP-One HTRF, antagonist mode; series mostly up to 46.1 µM; activity change, negative = inhibition: at the top concentration
Source text: NIH Molecular Libraries Screening Centers Network [MLSCN]
NIH Chemical Genomics Center [NCGC]
Acetylcholine muscarinic M1 receptor is a G-protein coupled receptor (GPCR) coupling to the Gq G protein. It is mainly expressed in brain and functionally related to the learning and memory processes. The agonists of this receptor have the potential for the treatment of Alzheimer's disease and cognitive impairments associated with Schizophrenia.
Upon an activation of the M1 receptor, phosholipase C (PLC) is activated to produce inositol 1,4,5-trisphosphate (IP3) and diacyl glycerol (DAG). The IP3 is very rapidly hydrolyzed to IP2, IP1 and then inositol by a series of enzymes and Ca2+ is quickly pumped back into ER by the calcium pump on the ER membrane, which effectively switches off the IP3 and Ca2+ signaling. For compound screen, the changes in intracellular free Ca2+ concentration can be measured by the fluorescence calcium dye such as Fura-2, Fluo-3 and Fluo-4 with a fluorescence kinetic plate reader. IP1 or total IPs including IP1, IP2 and IP3 are usually measured as an alternative method for assessing the function of Gq-coupled GPCRs. We have applied a time-resolved fluorescence based (TR-FRET) IP1 assay in which an IP1 specific antibody is used to detect the labeled IP1 tracer. When the cell lysate contains the elevated IP1, the TR-FRET between the labeled antibody and IP1 tracer is disrupted resulting in a reduction in the total signal. Since the TR-FRET is used, a homogenous assay with out cell wash and medium change is possible which also can be miniaturized into the high density format for HTS.
We have obtained a M1-CHO cell line transfected with rat acetylcholine M1 receptor and optimized this IP-One assay with this cell line for compound screening as a counter-screen assay for other Gq-coupled GPCRs.
NCGC Assay Protocol Summary:
The CHO-M1 (CHO-M1) cell line transfected with the rat acetylcholine muscarinic M1 receptor was obtained from American Type Culture Collection (ATCC). The cells were maintained in call culture flasks with F12 Kaighn's media (Invitrogen) supplemented with 10 % FBS, 100 units/ml penicillin, 100 ug/ml streptomycin and 250 ug/ml geneticin (Invitrogen) at 37C, 5 % CO2 in a humidified atmosphere. At 90-95 % confluence, the cells were then detached in 15 ml 0.25 % trypsin by 3 minutes incubation at 37C and centrifuged at 1000 RPM to remove the trypsin solution. The resulting cell pellet was resuspended in the cell freezing media containing 10 % DMSO (Invitrogen) at a density of 4 x 10^7 cells/ml. The aliquots of cells at 0.5 - 1 ml per vial were frozen down slowly at 1 degree C/min using a Cryo 1 degree C freezing container in the presence of isopropanol (Nalgene Nunc, Rochster, NY) overnight in a -80C freezer. The frozen cells were then transferred to liquid nitrogen for the storage up to one year.
The resuspended frozen cells were plated at 3 ul/well with 2000 cells in the black, tissue culture treated, clear bottom 1536-well plates. The cells were cultured at 37C, 5 % CO2 for overnight to allow the cells recovering from the frozen state. 20 nl/well of compound in DMSO solution was added to the assay plate and incubated for 10 min. Carbachol was prepared in stimulation buffer (10mM Hepes, 1mM CaCl2, 0.5 mM MgCl2, 4.2 mM KCl, 146 mM NaCl, 5.5 mM glucose 50mM LiCl 50mM pH7.4) which was added to the assay plate at 1 ul/well. After an incubation with carbachol at 37C, 5 % CO2 for 30 min, all the wells in the assay plate were added with 1 ul/well of d2 conjugated IP1 (d2-IP1) and 1 ul/well of Eu+ cryptate conjugated anti-IP1 antibody (Eu+-Ab), both from the IP-One kit (Cisbio USA., Inc.). After 10 min incubation at the room temperature, the assay plates were measured in the HTRF detection mode in ViewLux plate reader (Ex=337 nm. Em(1)=620 and Em(2)=665 nm)
1536-well assay protocol:
(1) 4 ul/well containing 2000 M1-CHO cells in 1536 tissue culture treated white plate
(3) Add 23 nl compound diluted in DMSO
[…]
Potency means the concentration at half of the fitted maximal effect.

Chain of Muscarinic acetylcholine receptor M1 (Rattus norvegicus) (P08482 whole entry, looked up): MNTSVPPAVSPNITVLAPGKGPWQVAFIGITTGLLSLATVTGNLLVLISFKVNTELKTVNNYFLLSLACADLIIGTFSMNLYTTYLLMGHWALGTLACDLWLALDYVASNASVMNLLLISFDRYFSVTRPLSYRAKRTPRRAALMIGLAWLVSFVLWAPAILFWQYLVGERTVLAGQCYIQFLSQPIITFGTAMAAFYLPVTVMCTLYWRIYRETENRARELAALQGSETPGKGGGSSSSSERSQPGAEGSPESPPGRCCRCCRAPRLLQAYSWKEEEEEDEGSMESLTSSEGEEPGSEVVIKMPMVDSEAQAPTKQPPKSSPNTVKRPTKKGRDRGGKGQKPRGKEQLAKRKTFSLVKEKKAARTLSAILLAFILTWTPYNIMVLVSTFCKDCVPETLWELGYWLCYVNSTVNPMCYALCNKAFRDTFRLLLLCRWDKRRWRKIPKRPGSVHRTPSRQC

Row | SMILES | activity change, negative = inhibition | Potency
1 | CC(C)NCC(O)COc1ccc(COCCOC(C)C)cc1 (centres undefined) | -7.3% | –
2 | CCCCNc1cc(C(=O)O)cc(S(N)(=O)=O)c1Oc1ccccc1 | -24.1% | –
3 | Cc1[nH]c(=O)c(C#N)cc1-c1ccc2nccn2c1 | -16.1% | –
4 | CNC[C@H](O)c1cccc(O)c1 | -30.6% | –
5 | Nc1ccc(S(=O)(=O)Nc2ccnn2-c2ccccc2)cc1 | -26% | –
6 | OC(CN1CCC(Cc2ccc(F)cc2)CC1)c1ccc(Cl)cc1 (centres undefined) | – | 7.94 µM (active)
7 | N=c1nc(N2CCCCC2)cc(N)n1O | -22.1% | –
8 | O=c1n(CCCN2CCN(c3cccc(Cl)c3)CC2)nc2ccccn12 | -46.6% | –
9 | CC(C)(Sc1ccc(CCN(CCCCC2CCCCC2)C(=O)NC2CCCCC2)cc1)C(=O)O | -29.8% | –
10 | NCCc1ccc(O)c(O)c1 | -46.1% | –
11 | C[C@]12CCC(=O)C=C1CC[C@@H]1[C@@H]2[C@@H](O)C[C@@]2(C)[C@H]1CC[C@]2(O)C(=O)CO | -28.7% | –
12 | Cc1ccc(N(CC2=NCCN2)c2cccc(O)c2)cc1 | -14.3% | –
13 | CCOC(=O)C1=C[C@@]2(CC)CCCN3CCc4c(n1c1ccccc41)[C@H]32 | -35.6% | –
14 | C1COC(NC(C2CC2)C2CC2)=N1 | -15.4% | –
